The values that follow come from article PMC7819943, “Rice protein-binding microarrays: a tool to detect cis-acting elements near promoter regions in rice”.

The full ranking holds about 68,000 sequences; the median of “fluorescence intensity (a.u.)” is about 9,100, and the highest 2% start at about 16,000. The full list was thinned out, with the highest values kept by preference.

Sequence of OsWRKY34 (Q0JBA9 entry or part of it): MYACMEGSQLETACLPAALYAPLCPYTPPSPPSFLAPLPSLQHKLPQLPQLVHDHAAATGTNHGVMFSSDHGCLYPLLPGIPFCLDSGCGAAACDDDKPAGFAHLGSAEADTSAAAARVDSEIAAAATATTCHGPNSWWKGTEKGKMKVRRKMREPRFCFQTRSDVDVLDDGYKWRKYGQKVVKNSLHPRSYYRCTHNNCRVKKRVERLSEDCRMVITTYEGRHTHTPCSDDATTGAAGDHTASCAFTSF

This assay concerns the target OsWRKY34 (Oryza sativa, UniProt Q0JBA9 1-250). The assay can be described thus: protein-binding microarray (RPBM); PBS, 2% BSA, 51.3 ng/ul salmon testes DNA, 50 uM zinc acetate, 200 nM TF, 25 C, 1 h; high values mean tight binding. The note with it: protein: recombinant; tags: N-terminal polyhistidine and DsRed monomer fusion (pET32a); label: CyDye5-dUTP incorporated in the synthesized complementary strand; 3' TTTTT single-stranded linker to array surface; dsDNA, one strand shown. The method, boiled down:
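Per-feature fluorescence intensity (arbitrary units), read on an Axon 4000B scanner, is the binding signal. Transcription factors carrying an N-terminal polyhistidine tag and DsRed fusion were expressed in E. coli BL21-CodonPlus and purified on Ni–NTA. A custom Agilent array, made double-stranded by primer extension with Cy5-dUTP and blocked with 2% BSA, was incubated with 200 nM protein in PBS, 2% BSA, salmon testes DNA and 50 µM zinc acetate at 25 °C for 1 h and then washed.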
Turning to “AGGAGGGCGGGGTCGTCGTCGTCCGGGGTGGTGGTGGCCGCGGAGTCACCTAGTGCAG”, the binding signal is 17000 fluorescence intensity (a.u.).

For the sequence “ACCCTCCGTTTCTAAATATTTAACACCGTTGACTTTTTAGCGGAGTCACCTAGTGCAG”, the binding signal is 23700 fluorescence intensity (a.u.).

For “CGTCTCTAAATACTTGACGCCGTTGACTTTTTTAAATATGCGGAGTCACCTAGTGCAG”, the binding signal is 26900 fluorescence intensity (a.u.).

“AATGGTCAAACGTTGGATAAAAAGTCAACGGCGTCATACACGGAGTCACCTAGTGCAG”: the binding signal is 14700 fluorescence intensity (a.u.).

In the case of “GCCACCTTTTGTTCCGCAACCGCAATGATTTCTTCTTCTTCGGAGTCACCTAGTGCAG”, the binding signal was 14800 fluorescence intensity (a.u.).

Turning to “TCAATTATTCAGGGTTTCTTCTGGTTCTTGTCTCGCCATGCGGAGTCACCTAGTGCAG”, the binding signal was 8630 fluorescence intensity (a.u.).

With “TTATCACAGATTCACAGTCCTTTGCCTTCATAAACACCTCCGGAGTCACCTAGTGCAG”, the binding signal is 65500 fluorescence intensity (a.u.).

With “CAGACCTGGAGGTTGTTGCCCTTGATGTGCGCCCAGATGACGGAGTCACCTAGTGCAG”, the binding signal is 8470 fluorescence intensity (a.u.).

Consider “TGACGACGCCATTGACTTTTGAACACATGTTTGACCATTCCGGAGTCACCTAGTGCAG”, for which the binding signal is 15900 fluorescence intensity (a.u.).

As for “AATGTATGACGCCGTTGACTTTTTGCCCAACGTTTGACCACGGAGTCACCTAGTGCAG”, the binding signal is 38700 fluorescence intensity (a.u.).

Consider “AGCCATCCGGCCGCGGCCCGTCACAGGTAACTAGTCATTTCGGAGTCACCTAGTGCAG”, for which the binding signal was 9260 fluorescence intensity (a.u.).

Consider “TTTTTGTTTCTATTGGAGGTTGTCATGTTTATCTACCTTTCGGAGTCACCTAGTGCAG”, for which the binding signal is 9650 fluorescence intensity (a.u.).

For “ATTATAAGTTGTTTCTTCTTAGGTTGTGTTTAGTTCCTTGCGGAGTCACCTAGTGCAG”, the binding signal is 9250 fluorescence intensity (a.u.).

As to “GTATAACGCCGTTGACTTTTTAACCAATGTTTGACCATTCCGGAGTCACCTAGTGCAG”, the binding signal was 40400 fluorescence intensity (a.u.).

As for “AGATGACTCCGTTGACTTTTAAACACATGTTTGATAATTCCGGAGTCACCTAGTGCAG”, the binding signal was 16200 fluorescence intensity (a.u.).

Regarding “TGCTGACTTGGCGTTGACCTGTGAAATTCTCTCGCTTCACCGGAGTCACCTAGTGCAG”, the binding signal is 11500 fluorescence intensity (a.u.).

With “GCGTCTGGGGCCTCGGGCGGCGCGCGCGGGGAGGGGCGTGCGGAGTCACCTAGTGCAG”, the binding signal is 10500 fluorescence intensity (a.u.).

On to “ATCCATCACATCACGAAACCACTTCATGTACTCTTAACATCGGAGTCACCTAGTGCAG”, for which the binding signal was 8080 fluorescence intensity (a.u.).

Take “CCTCATCACTCGCTTCTCCTTGCTTACACACCATCCCATCCGGAGTCACCTAGTGCAG”: the binding signal is 8310 fluorescence intensity (a.u.).

As for “ATATATATATATATATATATATATATATAGAGCGCGCACTCGGAGTCACCTAGTGCAG”, the binding signal is 21200 fluorescence intensity (a.u.).

Take “CCACCGCCCGCCGTCGTCTCTCTCTCTCTCTCTCTCTCTTCGGAGTCACCTAGTGCAG”: the binding signal was 9970 fluorescence intensity (a.u.).

Consider “TTGGTGACTAAGCAGCTAGCTCATATTCCGTTTCAGCTTCCGGAGTCACCTAGTGCAG”, for which the binding signal was 9770 fluorescence intensity (a.u.).

For “GTCGATGTGTCTTTTGTGTGTAGTTCTTGTAATTGTTGTGCGGAGTCACCTAGTGCAG”, the binding signal is 8220 fluorescence intensity (a.u.).

Take “TACTTGCACTTTACTATATTCTTGCTGTTACGCACCACATCGGAGTCACCTAGTGCAG”: the binding signal is 14600 fluorescence intensity (a.u.).

Take “CCATCATATTTGACTATTTTCAGGTGTTAGTTTGGACGATCGGAGTCACCTAGTGCAG”: the binding signal was 9210 fluorescence intensity (a.u.).

In the case of “TGTACAGTTGGTTCTTTTCTTTTTTTTTTTCAGTTGAGTCCGGAGTCACCTAGTGCAG”, the binding signal is 9330 fluorescence intensity (a.u.).

In the case of “ACATTTTAATTTGTAGGGAGAGGTACTATGGGCTTAACTTCGGAGTCACCTAGTGCAG”, the binding signal was 9750 fluorescence intensity (a.u.).

With “GGGGCGTCCCGGGAGGGGAGGGAGATGGGGAGGGAGCGGACGGAGTCACCTAGTGCAG”, the binding signal is 16800 fluorescence intensity (a.u.).

Regarding “AACAGCCTGTTTTTGTGTGTTTTTTTCGTAAGTAATTAGTCGGAGTCACCTAGTGCAG”, the binding signal was 8760 fluorescence intensity (a.u.).

For the sequence “TGGTTTTATGTGTGAGTTGGGGTAGTGGCGTTGGTAGGTTCGGAGTCACCTAGTGCAG”, the binding signal is 11700 fluorescence intensity (a.u.).

As to “CGTTGGGAGTTGGGAGGGATGGGTGGTGCATCAAGATTGACGGAGTCACCTAGTGCAG”, the binding signal is 23500 fluorescence intensity (a.u.).

For the sequence “TTACTTGTACTGTTTGACTATTCGTCTTATTCCAAAAAAACGGAGTCACCTAGTGCAG”, the binding signal is 8820 fluorescence intensity (a.u.).

On to “TTCGTTTTTCTTTTTTTTTTGATGGGGAGGTTGTAAAATGCGGAGTCACCTAGTGCAG”, for which the binding signal was 13800 fluorescence intensity (a.u.).

“ATCTCCGCCGCCGCCGCCTCCTACTCGTCGCCCTCCTCCTCGGAGTCACCTAGTGCAG”: the binding signal was 10300 fluorescence intensity (a.u.).

Regarding “CAGCCCACCGCCGCATCCTCGCAACCACTGTCTCGCTCTCCGGAGTCACCTAGTGCAG”, the binding signal was 17000 fluorescence intensity (a.u.).

As to “AGGGGAGGCGTCGCTTGGTCGCCATCTTCGTCGTTTGCTTCGGAGTCACCTAGTGCAG”, the binding signal was 9720 fluorescence intensity (a.u.).

“CTGGGATTTGGTGGAGCTCCTGCGGTGGGGTGCCAGTGATCGGAGTCACCTAGTGCAG”: the binding signal was 12200 fluorescence intensity (a.u.).

For “GTCCCATCACCTTATTTCTCATTTTGATTTACTTTTATCTCGGAGTCACCTAGTGCAG”, the binding signal is 9330 fluorescence intensity (a.u.).

Regarding “GACGGGTGTTTCTAGGGTTAAGGTTAGGTTTTTTTTTTGACGGAGTCACCTAGTGCAG”, the binding signal is 9680 fluorescence intensity (a.u.).

Consider “GCTCCGCCTGCCAGATCCATATGAGCCACCTGCGCCGCTACGGAGTCACCTAGTGCAG”, for which the binding signal was 8720 fluorescence intensity (a.u.).

With “CTGTGCGGGAGGTGGAGATGGAGATGGTGGGTGGATCGGACGGAGTCACCTAGTGCAG”, the binding signal is 8630 fluorescence intensity (a.u.).

With “ATATTTATGTGCCAAATATTGTCAATTGTTCCTCTTGTTACGGAGTCACCTAGTGCAG”, the binding signal is 9080 fluorescence intensity (a.u.).

Take “TCTACGAGGGTTTTTGCGCTTTTGTTGCTCTCCGCTCCGCCGGAGTCACCTAGTGCAG”: the binding signal is 8160 fluorescence intensity (a.u.).

Regarding “GACCGAGAGCAGGCGACGGGGTGGGTGGAGGTAGTGAGAACGGAGTCACCTAGTGCAG”, the binding signal was 9200 fluorescence intensity (a.u.).

As to “CGCTTCCTGTTGTGATTATGTAATCTTGTATTCTTGTTGACGGAGTCACCTAGTGCAG”, the binding signal was 11600 fluorescence intensity (a.u.).

Turning to “CACCGCCGCAGCCCAAGCCCACCACCACCACCGCCGCCGCCGGAGTCACCTAGTGCAG”, the binding signal is 9060 fluorescence intensity (a.u.).

Regarding “GGGACCTAGGATGAACTTATTCCTTTCTGTTTCAACCATACGGAGTCACCTAGTGCAG”, the binding signal is 8370 fluorescence intensity (a.u.).

With “TCTCTCTTTCTTTCTATTTTTCTTTTCAGTCAGGTTAGTACGGAGTCACCTAGTGCAG”, the binding signal was 11000 fluorescence intensity (a.u.).

As for “CTATAATTATTTGTCGACTAAATCTGCCTTTCATCTTTCTCGGAGTCACCTAGTGCAG”, the binding signal is 8160 fluorescence intensity (a.u.).

Take “AGTATCAAGCGATACAGGAGCTCCTCACTCCATCTCTCTACGGAGTCACCTAGTGCAG”: the binding signal is 8330 fluorescence intensity (a.u.).

For “CTCTCTCTGCCATATCCTGTGCTTTTCTTGTATTCCATCCCGGAGTCACCTAGTGCAG”, the binding signal was 11400 fluorescence intensity (a.u.).

On to “ATATACTCCCTCCTTCCCTAAATGTTTGACGCCGTTGACTCGGAGTCACCTAGTGCAG”, for which the binding signal is 11400 fluorescence intensity (a.u.).

Turning to “TTCCTTTTTTCCCGCCCGTTCCTTTTTTGTTTGTTATGTTCGGAGTCACCTAGTGCAG”, the binding signal is 15700 fluorescence intensity (a.u.).

Take “GCTGTGGCGGAGGTGGGGAGGTGGAGGTGGAGGGGAGATGCGGAGTCACCTAGTGCAG”: the binding signal was 24600 fluorescence intensity (a.u.).

For the sequence “TGCCAATGCCAGGGTTTTCGTCGGTTTTACATAAATTAACCGGAGTCACCTAGTGCAG”, the binding signal was 8500 fluorescence intensity (a.u.).

In the case of “TTGCAAATGCAACCCTATTATGCCATCCTTTGTTATCCTGCGGAGTCACCTAGTGCAG”, the binding signal was 9550 fluorescence intensity (a.u.).

In the case of “CTTTTTTTTGGTTTGCCGTGTGGTGGGTTTCGGGTCCGCGCGGAGTCACCTAGTGCAG”, the binding signal was 14500 fluorescence intensity (a.u.).

Turning to “AGCAGATGGAGTATATCTTTAGCTAATTAAGCTATAGCTACGGAGTCACCTAGTGCAG”, the binding signal was 23000 fluorescence intensity (a.u.).

“GGTGGGAGTGCGCATTGAGGATAAGCCACTGATGACGTCTCGGAGTCACCTAGTGCAG”: the binding signal is 8600 fluorescence intensity (a.u.).

For “GTCATTTTGTCTTTTTCTCTAAGTCAAACTTCTTTAATTTCGGAGTCACCTAGTGCAG”, the binding signal was 10900 fluorescence intensity (a.u.).

On to “ATATATATATATATATATATATTTTGTCTTGAGTGGTTTGCGGAGTCACCTAGTGCAG”, for which the binding signal was 11700 fluorescence intensity (a.u.).

Regarding “CCTTCACCTGGTAATCATTTCGATGCATTCATTTCCCTATCGGAGTCACCTAGTGCAG”, the binding signal was 8470 fluorescence intensity (a.u.).

Consider “TTCTTGATCTTTCTGGTTTCTACTGGTTGATTGTACACTTCGGAGTCACCTAGTGCAG”, for which the binding signal was 8500 fluorescence intensity (a.u.).

For the sequence “AGATTTGGTTTTTTAGGCCGGTTTTTCGTTTTGTCGCCCTCGGAGTCACCTAGTGCAG”, the binding signal is 8750 fluorescence intensity (a.u.).

As to “GCCTATCCTGCCCTCTCTACTACCACCCTTATCGATCTCTCGGAGTCACCTAGTGCAG”, the binding signal was 8340 fluorescence intensity (a.u.).
